Source: PubChem
Sampled rows, rich in hits. Any-hit rate of the full collection: about 11%.
IMPase Li inh = cell-permeable IMPase inhibitors with lithium potentiation | AID 1457 | actives 0.35% (n = 210,000) | CHO-M1 cells, IP1 TR-FRET (IP-One), carbachol + lithium | Potency, µM (highest dose often 59.4 µM), inactives show top-dose activity, negative = IMPase inhibition, actives largely listed as inhibitors; active = well fitted curve in the direction sought with a large enough effect; inconclusive = small, poorly fitted or top-dose-only effect, or another doubt; inactive = no such curve, though single readings can be large; an effect the other way counts as inactive or inconclusive;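 note: IP1 builds up when IMPase is blocked and the TR-FRET signal falls; potency is the fitted concentration of half-maximal effect; plate controls were basal vehicle for no effect and high inhibitor control for full effect; nearly all actives have a fitted effect of over 50% in size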
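Readout is a homogeneous TR-FRET IP1 immunoassay (Ex 320, Em 665 and 620), where raised cytosolic IP1 lowers signal. Cells were CHO-M1 treated 30 min at 37C with test compounds plus a little lithium; AC50 values came from Hill-equation fitting.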
IMPase cell inh = IMPase inhibition in cells; P97697; CHO-M1 cells, IP1 accumulation, HTRF TR-FRET ratio; inhibition (IP1 accumulation), % at 46.1 µM; 120,000 tested, under 10 active; active = well fitted curve in the direction sought with a large enough effect in the signal ratio, not every such curve was filed as active; inconclusive = small, poorly fitted or top-dose-only effect, or a change in a side signal; inactive = no such curve, though single readings can be large or run the other way; the % refers to the signal ratio;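 note: cells stimulated with carbachol in lithium chloride buffer; plate controls were DMSO basal wells for no effect and reference inhibitor wells for full effect; higher means more IMPase inhibition seen as more IP1 and lower FRET ratio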
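Seeded CHO-M1 cells were dosed with compound at up to 46 uM, stimulated with carbachol for 30 min, then lysed in IP-One detection reagents. Higher IP1 lowers the TR-FRET signal.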
HPGD block = blocks human HPGD enzyme activity; purified HPGD, NADH fluorescence kinetic, PGE2 substrate; Potency, µM, for the others: at the highest dose activity change, negative = inhibition, usual class: inhibitors; actives 4.3% (n = 150,000); AID 894; note: potency is the fitted concentration of half-maximal effect
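20 nM HPGD preincubated 15 min at room temperature with compound in 50 mM Tris-HCl pH 8, 0.01% Tween 20. Started with 1 mM NAD+ and 30 uM prostaglandin E2; NADH fluorescence (360/450 nm) read 5 times over 30-s intervals, last minus first.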
PNC inhibitor = inhibitors of perinucleolar compartment assembly; PC3M PTB-GFP, PNC prevalence imaging, 16 h; stronger effect = lower value; activity change (PNC), negative = inhibition, % at 10 µM; actives 3.1% (n = 140,000); AID 2417;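 active = readout at or below -70, meaning at least 70% loss of cells showing the perinucleolar compartment, a nuclear body marking cancer cells; inconclusive = readout between -30 and a set limit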;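 note: plate controls were DMSO wells for no effect and camptothecin positive control wells for full effect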
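PC3M cells stably expressing PTB-GFP, 750–1000 cells/well, treated 16 h at 37 °C with compound (23 nl of library stock), in duplicate. After paraformaldehyde fixation and Hoechst stain, imaged at 20x; PNC prevalence scored by image analysis.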
12-hLO inh = blocks human 12-lipoxygenase activity. P18054. purified 12-hLO, xylenol orange hydroperoxide absorbance. Potency, µM (series often up to 57.1 µM), without a hit: top-dose activity change, negative = inhibition, actives largely listed as inhibitors. actives 0.12% (n = 150,000). AID 1452; active = well fitted curve in the direction sought with a large enough effect; inconclusive = small, poorly fitted or top-dose-only effect, or another doubt; inactive = no such curve, though single readings can be large; an effect the other way counts as inactive or inconclusive; note: potency is the fitted concentration of half-maximal effect; nearly all actives have a fitted effect of over 55% in size
Target sequence (P18054 whole entry, looked up): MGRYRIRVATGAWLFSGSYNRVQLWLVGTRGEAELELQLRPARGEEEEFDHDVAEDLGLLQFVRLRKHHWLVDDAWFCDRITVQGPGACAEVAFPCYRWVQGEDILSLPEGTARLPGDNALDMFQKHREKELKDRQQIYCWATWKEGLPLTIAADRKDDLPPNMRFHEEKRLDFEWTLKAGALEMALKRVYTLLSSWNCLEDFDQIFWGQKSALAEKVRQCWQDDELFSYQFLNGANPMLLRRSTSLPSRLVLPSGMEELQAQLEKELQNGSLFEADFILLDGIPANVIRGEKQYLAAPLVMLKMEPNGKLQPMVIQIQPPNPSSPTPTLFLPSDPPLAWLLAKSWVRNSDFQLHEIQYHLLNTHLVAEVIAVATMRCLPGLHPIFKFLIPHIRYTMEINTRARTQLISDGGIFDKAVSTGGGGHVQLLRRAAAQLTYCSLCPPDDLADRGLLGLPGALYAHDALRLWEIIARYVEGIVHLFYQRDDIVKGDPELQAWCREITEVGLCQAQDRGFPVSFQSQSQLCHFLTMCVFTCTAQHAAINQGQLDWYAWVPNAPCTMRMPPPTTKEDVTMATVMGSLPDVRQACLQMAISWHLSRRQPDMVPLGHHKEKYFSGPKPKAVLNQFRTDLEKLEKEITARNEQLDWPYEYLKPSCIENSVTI
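Hydroperoxide formation by human 12-lipoxygenase from 40 uM arachidonic acid was followed colorimetrically via ferric-xylenol orange complex, using the 573/405 nm absorbance ratio. Enzyme concentration was 150 nM, with 30 min reaction at room temperature.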
ALDH1A1 block = inhibitors of human aldehyde dehydrogenase 1A1 | P00352 | Purified ALDH1A1, NADH fluorescence, propionaldehyde substrate | Potency, µM (top dose mostly 75.3 µM), for inactives: top-dose activity, negative = inhibition, hits mostly inhibitors | actives 7.3% (n = 220,000);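 note: potency is the fitted concentration of half-maximal effect; plate controls were no enzyme wells and a reference inhibitor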
* = called active by the depositor; ? = inconclusive; . = no result shown; ! = not active in a repeat; [ ] = dose if it differs, or a comment. Unless noted, calls come from the whole dose curve; as a rule, active = well fitted inhibition curve with a large enough effect (not every such curve was filed as active); inconclusive = small, poorly fitted or top-dose-only effect, or another doubt; inactive = no such curve, though single readings can be large or run the other way. Unless noted, % is set by controls: 0 for no effect and ±100 for the full control effect.

SMILES	IMPase Li inh	IMPase cell inh	HPGD block	PNC inhibitor	12-hLO inh	ALDH1A1 block
Cc1ccc(-c2nn(CCC(=O)O)cc2/C=C\C(=O)c2ccc(Br)cc2)cc1	25%	.	.	.	.	?
Cc1ccc(S(=O)(=O)N[C@H]2COC(=O)CC=C[C@@H](C)[C@H]3C=C[C@H](O)[C@@H](COC(=O)CC=C[C@H]2C)O3)cc1	.	.	.	.	.	5%[13.5 µM]
COc1ccc(S(=O)(=O)N(CCc2ccccc2)CC(=O)Nc2cc(Cl)ccc2C)cc1	.	-6	.	.	.	.
COc1ccc(NC(=O)c2cc3c(Cl)nc4ccccc4c3s2)cc1OC	8%	.	-5%	-88*	-1%	3%
CC1CCCN(C(=O)C2CCN(CC(C)c3ccccc3)CC2)C1 (stereo not drawn)	18%	0	22µM*	12	-2%	?
CCN1CCc2c(sc(NC(=O)Nc3ccc(Cl)c(Cl)c3)c2C(N)=O)C1	-8%	.	-17%	-118*	-7%	-1%
CCOC(=O)C1CCCCN1Cc1cc(OC)ccc1OC (stereo not drawn)	-4%[38.3 µM]	5	-5%	21	-5%	16µM*
N#CC1=C2SCC(O)(c3ccccc3)N2C(=O)CC1c1cccs1 (stereo not drawn)	.	?	.	-89*	-19%	0.035µM*
COc1cccc(NC(=O)CC2S/C(=N\S(=O)(=O)c3ccccc3)N(c3ccccc3)C2=O)c1 (stereo not drawn)	6%	.	-21%	3	-4%	20µM*
N#CC1=C(N)N(c2ccc(F)cc2)C2=C(C1c1ccc(O)cc1)S(=O)(=O)CC2 (stereo not drawn)	11%	.	.	.	.	11µM*
CNc1ccnc(-c2ccccc2C(F)(F)F)n1	1%	.	-1%	.	-1%	18%
Cc1cc([N+](=O)[O-])nn1CC(=O)Nc1sc2c(c1C(N)=O)CCCC2	4%	.	.	.	.	?
O=C(CC1CCS(=O)(=O)C1)Nc1ccc[nH]c1=O (stereo not drawn)	-4%	7	-20%	18	9%	25µM*
COc1cc(CCC(=O)OCC(=O)Nc2ccccc2C(C)C)cc(OC)c1OC	0%	-3	1%	-111*	0%	4%
N#C/C(=C\c1c(Oc2ccc(F)cc2)nc2ccccn2c1=O)c1nc2ccccc2s1	.	-1	.	.	.	.
C[C@H](O)[C@@H]1C(=O)N2C(C(=O)O)=C(SCCN=CN)C[C@@H]12	3%	-5[20.6 µM]	-10%	.	-4%[25.6 µM]	-2%[20.9 µM]
CN(C)C(=O)c1ccc(-c2ccc3ncnc(NCc4cccs4)c3c2)cc1	12%	.	.	.	.	?
COc1ccc(OC)c(C2C3=C(N=C4SCC(=O)N42)c2ccccc2CC3)c1 (stereo not drawn)	22%[38.3 µM]	4	22µM*	?	-22%	?
O=C(N/N=C\c1ccc(Cl)cc1)c1sccc1-n1cccc1	-2%[38.3 µM]	6	-5%	50	-2%	3%
c1ccc(Cn2nnnc2C(c2cccs2)N2CCSCC2)cc1 (stereo not drawn)	10%	-9	-13%	225	2%	?
O=CN1CCc2scc[n+]2-c2ccccc21	1%	-1	-11%	-14	-5%	14µM*
CC1(OC(=O)C2CCCC2)C(=O)C=C2C=C(c3ccsc3)N(Cc3ccco3)C=C2C1=O (stereo not drawn)	8%	.	-11%	.	-17%[11.4 µM]	3.5µM*
CCOC(=O)c1cc(CC)sc1NC(=O)COc1ccccc1C	.	-6	.	.	.	.
O=C(CN1CCN(C(=O)c2ccco2)CC1)N1CCc2[nH]c3ccccc3c2C1	.	.	.	.	.	10µM*
O=C(NCc1ccc2c(c1)OCO2)c1ccc(CS(=O)(=O)c2ccc(Br)cc2)o1	-10%[38.3 µM]	9	4%	-87*	-12%	-10%
SMILES	IMPase Li inh	IMPase cell inh	HPGD block	PNC inhibitor	12-hLO inh	ALDH1A1 block
Cn1cccc1Cc1nnc(SCC(=O)Nc2ccccc2F)n1CCc1ccccc1	11%	2	-14%	11	1%	25µM*
O=C(Nc1nnc(COc2ccc(Cl)cc2)s1)c1cccs1	-3%	5	25µM*	14	3%	10µM*
CC(C)Cn1c(N)c(C(=O)COC(=O)c2ccc(O)cc2)c(=O)n(C)c1=O	1%	.	.	.	.	7.9µM*
COc1ccc(NC(=O)CC2C(=O)N(c3ccc(Cl)cc3)C(=S)N2CCc2ccncc2)cc1 (stereo not drawn)	10%[38.3 µM]	8	-10%	23	-7%	-8%
N=C(N)SCCCN	3%	.	-8%	.	-1%[11.4 µM]	5%[13.5 µM]
CCOC(=O)/C=C1\CC(=O)Nc2nonc2N1	21%[38.3 µM]	-3	32µM*	22	3%	2%
CCN(CC)c1ccc(C(=O)OCC(=O)Nc2cccc(S(=O)(=O)NC3=NCCCCC3)c2)cc1	0%	.	28µM*	?	-3%	?
N[C@H](C(=O)N[C@@H]1C(=O)N2C(C(=O)O)=C(Cl)CS[C@@H]12)c1ccccc1	2%	-3[20.6 µM]	-11%	.	-3%[25.6 µM]	11µM*!
Cc1nc2[nH]c(=O)[nH]c(=O)c2[nH]1	18%	.	-10%	.	.	-9%
CCOc1ccc(N2C(=O)CC(SCCN)C2=O)cc1 (stereo not drawn)	-1%[38.3 µM]	-6	-6%	26	3%	3.2µM*
COc1ccc2cc3cc(C(=O)N4CCN(c5cccc(Cl)c5)CC4)sc3nc2c1	.	1	.	.	.	.
CN1CCC(=NNC(=O)c2cn(-c3ccccc3)nc2-c2ccccc2)CC1	-3%	.	-3%	?	4%	1.3µM*
CCCc1cc(=O)oc2cc(C)cc(OCc3nn[nH]n3)c12	-16%[38.3 µM]	1	?	20	-3%	?
N#Cc1c(-c2ccc(F)cc2)cc(-c2ccccc2)nc1SCC(=O)NCC(=O)O	.	.	.	.	.	8.9µM*
Cc1ccc(-n2c(N)c(-c3nc4ccccc4n3C)sc2=S)cc1	31%[38.3 µM]	0	6.3µM*	?	4%	3.5µM*
CCn1nnnc1SCC(=O)c1cc(Cl)ccc1OC	1%	.	.	.	.	?
O=C(/C=C/c1ccccc1)N1CCN(c2c(Cl)cccc2[N+](=O)[O-])CC1	17%	.	14µM*	?	-2%	?
